{"source": "PubChem BioAssay (NCATS)", "note": "Inconclusive results are not listed. A number with no mark means an inactive call. Calls come from the whole dose curve; as a rule, active = well fitted inhibition curve with a large enough effect; inconclusive = small, poorly fitted or top-dose-only effect; inactive = no such curve, though single readings can be large or run the other way."}
{"target": "Rap guanine nucleotide exchange factor 3 (Homo sapiens) (UniProt O95398)", "sequence (O95398 whole entry, looked up)": "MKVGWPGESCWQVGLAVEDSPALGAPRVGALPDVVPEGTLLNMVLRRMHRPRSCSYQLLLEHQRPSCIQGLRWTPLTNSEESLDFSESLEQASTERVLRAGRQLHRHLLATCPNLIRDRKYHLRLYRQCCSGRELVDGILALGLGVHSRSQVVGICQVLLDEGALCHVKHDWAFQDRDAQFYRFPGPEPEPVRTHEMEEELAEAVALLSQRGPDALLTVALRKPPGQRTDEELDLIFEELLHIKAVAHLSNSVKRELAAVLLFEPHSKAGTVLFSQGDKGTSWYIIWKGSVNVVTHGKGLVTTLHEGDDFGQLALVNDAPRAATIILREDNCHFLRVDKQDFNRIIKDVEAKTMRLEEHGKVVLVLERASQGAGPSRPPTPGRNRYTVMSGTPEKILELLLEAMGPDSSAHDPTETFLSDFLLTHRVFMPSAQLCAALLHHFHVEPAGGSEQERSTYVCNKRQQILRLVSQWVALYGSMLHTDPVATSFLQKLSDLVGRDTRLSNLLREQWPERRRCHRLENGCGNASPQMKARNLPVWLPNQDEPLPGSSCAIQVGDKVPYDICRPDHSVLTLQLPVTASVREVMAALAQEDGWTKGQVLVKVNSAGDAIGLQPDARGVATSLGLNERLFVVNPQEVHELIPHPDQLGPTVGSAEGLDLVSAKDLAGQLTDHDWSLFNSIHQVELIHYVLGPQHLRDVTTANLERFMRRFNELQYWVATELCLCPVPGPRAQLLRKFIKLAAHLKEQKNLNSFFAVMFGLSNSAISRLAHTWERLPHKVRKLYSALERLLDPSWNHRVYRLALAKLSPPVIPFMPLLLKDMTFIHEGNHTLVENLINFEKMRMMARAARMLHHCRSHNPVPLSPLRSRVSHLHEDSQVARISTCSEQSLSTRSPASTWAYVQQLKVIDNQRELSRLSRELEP", "assay": "Counterscreen qHTS for antagonist of cAMP-regulated guanine nucleotide exchange factor 3 (EPAC1) (AID 1645888);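 note: fluorescence loss as bound BODIPY-GDP is released from Rap1B; % of control where 0% means no effect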", "conditions": "Rap1B-BODIPY-GDP nucleotide exchange, fluorescence; series mostly up to 154 µM; activity change, negative = inhibition: at the top concentration", "how_it_was_run": "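Measured: fluorescence of BODIPY-GDP bound to Rap1B, which falls as exchange proceeds. Conditions include 50 uM competing GDP, 5 and 30 min reads, and a later cAMP challenge for antagonist detection.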"}
{"molecule": "COc1ccc(C2=CC3=C(Br)C(=O)C(C)(OC(=O)c4cccs4)C(=O)C3=CO2)cc1", "note": "(configuration not stated)", "activity change, negative = inhibition": "30.3%"}
{"molecule": "CCOc1ccc(S(=O)(=O)N2CCCCC2)c(C)c1C", "activity change, negative = inhibition": "39.4%"}
{"molecule": "COc1ccc2ccc3c(c2c1)N=C[C@]1(O3)N(C)c2ccccc2C1(C)C", "activity change, negative = inhibition": "27.3%"}
{"molecule": "COC(=O)c1cn(C(=O)c2ccc(OC)c(OC)c2)c2ccccc12", "activity change, negative = inhibition": "-11% [at 30.8 µM]"}
{"molecule": "COC(=O)c1cn(S(=O)(=O)c2ccccc2)c2ccccc12", "activity change, negative = inhibition": "-8.12%"}
{"molecule": "COc1ccccc1N(C)c1cc2c(c3c1ccn3C)C1CCC2O1", "note": "(configuration not stated)", "activity change, negative = inhibition": "31.7%"}
{"molecule": "O=c1cc(N2CCCCC2)c(-c2ccccc2)nn1Cc1ccccc1", "activity change, negative = inhibition": "8.1%"}
